CRFBP-R2 block = antagonists of CRF-BP/CRF-R2 complex, primary screen, cell-based, HEK293, calcium dye fluorescence, uHTS; AID 588475, 2011; CRF-induced calcium fluorescence; inhibition, % at 11.8 µM; 350,000 tested, 0.59% active;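 active = inhibition of the ligand-induced calcium signal above about 50% at the single tested concentration, limit read from the data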
NR3A LBD binder = binders of NR3A ligand-binding domain, primary screen, biophysical, differential scanning fluorimetry, uHTS | Tm shift relative to glycine control, % at 25 µM | Glutamate receptor ionotropic, NMDA 3A (GRIN3A) ligand-binding domain | NR3A LBD differential scanning fluorimetry, Tm shift; 0% = protein alone, 100% = glycine-bound protein | 340,000 tested, 2.5% active | AID 1259313, 2017;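 active = melting temperature shift of at least 10% of the positive control shift, at one fixed dose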
MPTP inh = mitochondrial permeability transition pore inhibitors, primary screen, biochemical, isolated mouse mitochondria, absorbance; Ca2+ swelling absorbance, 30 min; inhibition, % at 10 µM; 360,000 tested, 1.4% active;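 active = inhibition of 50% or more, scaled per plate between neutral and stimulator controls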
CRFR2-BP ag = agonists of CRF-BP/CRF-R2 complex, primary screen, cell-based, HEK293, calcium dye fluorescence, uHTS | CRF-binding protein / CRF receptor 2 complex (human) | activation, % at 13.2 µM | calcium dye fluorescence (FLIPR); percent of saturating CRF peptide response | AID 588473, 2011 | 350,000 tested, 0.46% active;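 active = activation of at least 50%, plus an integration ratio under a set limit after plate pattern correction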
TMEM16A inh = TMEM16A chloride channel inhibitors, primary screen, cell-based, HTS; normalized B-score (activity score, 25-100; higher = stronger inhibition) at 10 µM; HEK293 TMEM16A/YFP iodide influx fluorescence, ionomycin; Anoctamin-1 (Mus musculus), Q8BHY3; 310,000 tested, 1.2% active;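 active = ratio plate-corrected score three or more library SD toward inhibition, starting fluorescence score within five deviations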;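 also: score derived from kinetic fluorescence span divided by baseline fluorescence per well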
Target sequence (Q8BHY3 whole entry, looked up): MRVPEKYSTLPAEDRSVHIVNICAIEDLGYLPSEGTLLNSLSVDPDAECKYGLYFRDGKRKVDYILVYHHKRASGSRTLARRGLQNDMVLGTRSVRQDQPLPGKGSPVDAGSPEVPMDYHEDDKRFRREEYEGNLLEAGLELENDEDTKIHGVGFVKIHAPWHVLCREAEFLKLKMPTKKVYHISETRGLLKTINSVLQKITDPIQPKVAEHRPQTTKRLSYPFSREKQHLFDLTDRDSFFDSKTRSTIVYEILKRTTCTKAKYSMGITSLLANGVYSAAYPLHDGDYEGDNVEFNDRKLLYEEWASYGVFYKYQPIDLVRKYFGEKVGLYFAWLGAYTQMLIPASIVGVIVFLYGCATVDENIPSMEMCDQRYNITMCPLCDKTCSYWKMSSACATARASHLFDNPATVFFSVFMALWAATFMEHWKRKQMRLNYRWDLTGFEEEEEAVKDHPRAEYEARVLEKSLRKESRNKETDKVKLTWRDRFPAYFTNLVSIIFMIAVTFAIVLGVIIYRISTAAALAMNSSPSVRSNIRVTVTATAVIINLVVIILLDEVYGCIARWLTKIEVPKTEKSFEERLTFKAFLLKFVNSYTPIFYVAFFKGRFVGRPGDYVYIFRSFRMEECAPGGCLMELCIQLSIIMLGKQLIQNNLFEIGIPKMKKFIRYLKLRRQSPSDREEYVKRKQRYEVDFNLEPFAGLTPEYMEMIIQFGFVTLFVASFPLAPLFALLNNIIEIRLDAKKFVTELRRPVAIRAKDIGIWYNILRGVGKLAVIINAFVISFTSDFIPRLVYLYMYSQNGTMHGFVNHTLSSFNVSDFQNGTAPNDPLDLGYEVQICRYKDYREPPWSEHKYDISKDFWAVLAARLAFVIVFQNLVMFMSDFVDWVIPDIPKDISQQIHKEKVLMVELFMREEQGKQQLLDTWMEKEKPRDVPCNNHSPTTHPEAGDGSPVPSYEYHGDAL
ANO1 activ = TMEM16A chloride channel activators or potentiators, primary screen, cell-based, HTS; Anoctamin-1 (Mus musculus), Q8BHY3; HEK293 TMEM16A/YFP-H148Q/I152L, iodide quench fluorescence; hits give low values; B-score at 10 µM; 340,000 tested, 0.3% active; AID 623877, 2012;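 active = fluorescence-ratio B-score plate-corrected deviation score at least 3 library SD below zero, with starting fluorescence score within 5 deviations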;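 also: channel opened by trigger with iodide after compound preincubation; score built on the fluorescence ratio of max minus min over baseline; more negative score means more quench and so TMEM16A activation or potentiation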
TMEM16A reconf = TMEM16A chloride channel inhibitors, confirmation, cell-based, re-confirmation; shares compounds with TMEM16A inh; HEK293 TMEM16A/YFP-H148Q, iodide quench fluorescence; ionomycin added to raise cell calcium; inhibition, % at 10 µM; 2,300 tested, 39% active; AID 652189, 2013;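 active = mean duplicate percent inhibition, scaled so buffer wells are 0 and the reference blocker 100, over three buffer SD above buffer mean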
TMEM16A Ca cntr = calcium mobilization in TMEM16A/YFP HEK293 cells, confirmation, counter-screen for TMEM16A inhibitor project | 2,300 tested, 2% active | shares compounds with TMEM16A inh | calcium response (% of ionomycin), % at 10 µM | Fluo4 calcium mobilization;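 active = duplicate-averaged calcium signal over 20% of the ionomycin maximum, relative to buffer baseline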;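 also: each well's signal is peak minus trough fluorescence divided by its pre-addition baseline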
YFP-HEK293 quench = iodide YFP quench changes in parental YFP-HEK293, counter-screen for TMEM16A inhibitor project, cell-based; shares compounds with TMEM16A inh; YFP ratio F(max-min)/F0 at 10 µM; 2,300 tested, under 10 active; ionomycin;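 active = yellow fluorescent protein signal ratio exceeding the buffer control mean by over 5 SD of those controls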;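 also: ratio is mean of duplicate wells from kinetic YFP trace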
ClC-1 rat inh = ClC-1 chloride channel inhibition, selectivity assay for TMEM16A inhibitor project, cell-based, voltage-dependent ClC-1; CHO ClC-1-YFP, iodide influx fluorescence quench; iodide control reads 0, buffer control 100; AID 652236, 2013; ratio percent, % at 10 µM; 2,300 tested, under 10 active; shares compounds with TMEM16A inh;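 active = duplicate-mean ratio percent above the mean of iodide-only control wells, which defines zero, plus 5 of their SD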;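 also: higher percent means stronger block of ClC-1 iodide influx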
Hits are given with their value; i = inactive; nt = no result given. Only some compounds are listed: those with a hit (about 5.1% of all), similar ones and a draw of the others.

SMILES | CRFBP-R2 block | NR3A LBD binder | MPTP inh | CRFR2-BP ag | TMEM16A inh | ANO1 activ | TMEM16A reconf | TMEM16A Ca cntr | YFP-HEK293 quench | ClC-1 rat inh
O=C(Nc1ccc2c(c1)C(=O)N(CC1CCCO1)C2=O)c1cccc(Br)c1 (configuration not stated) | i | i | i | i | 100 | i | 24.0% | i | i | i
CC(O)CNc1nc2c(c(=O)n(Cc3cccc(Cl)c3)c(=O)n2C)n1C (configuration not stated) | i | i | i | i | i | i | nt | nt | nt | nt
O=c1cc(C(F)(F)F)[nH]c2c(OC(F)(F)F)cccc12 | i | i | i | i | 100 | i | 28% | i | i | i
COC(=O)COc1ccc(S(=O)(=O)Nc2ccc3c(c2)OCCO3)cc1C | i | i | i | i | 25 | i | 17.5% | i | i | i
O=C(Nc1ccc(OC(F)F)c(Cl)c1)c1ccccn1 | i | i | i | i | i | i | nt | nt | nt | nt
COc1ccc(-c2ccc3c(N)c(C(=O)c4ccc(OC)c(OC)c4)sc3n2)cc1 | i | i | i | i | i | i | nt | nt | nt | nt
CCOC(=O)C1CCN(C(=O)c2ccc(OCC(=O)Nc3cccc(C(F)(F)F)c3)c(OC)c2)CC1 | i | i | i | i | 25 | i | 28% | i | i | i
O=C(COc1ccc(Br)cc1)c1ccc2c(c1)CCCC2 | i | i | i | i | 25 | i | i | i | i | i
CS(=O)(=O)N1CCc2cc(-c3csc(NC(=O)Cc4cccs4)n3)ccc21 | i | i | i | i | 25 | i | 31% | i | i | i
COc1ccc(NC(=O)CN(c2cc(C)cc(C)c2)S(=O)(=O)c2c(C)noc2C)cc1 | i | i | i | i | 100 | i | i | i | i | i
Cc1cccc(OCc2nnc(SCC(=O)N3CCN(c4ccccc4)CC3)o2)c1C | i | i | i | i | 100 | i | i | i | i | i
COc1ccc(Cn2c(=O)[nH]c3cc(C(=O)N4CCN(Cc5ccccc5)CC4)ccc3c2=O)cc1 | i | i | i | i | 25 | i | i | i | i | i
O=C(Nc1ccc2c(c1)CCC2)c1ccccc1Br | i | i | i | i | i | i | nt | nt | nt | nt
OC(c1ccc(-c2ccccc2)cc1)c1ncc(-c2ccccc2Cl)[nH]1 (configuration not stated) | nt | nt | i | nt | nt | nt | nt | nt | nt | nt
Cc1ccnc(Nc2nc(-c3ccc(F)cc3)cs2)c1 | i | i | i | i | 100 | i | i | i | i | i
CCC(=O)N1c2ccc(S(=O)(=O)N3CCN(c4ccc([N+](=O)[O-])cc4)CC3)cc2CC1C (configuration not stated) | i | i | i | i | 25 | i | i | i | i | i
CC1(c2ccc(OC(F)F)cc2)NC(=O)N(CC(=O)Nc2ccc(Cl)cc2F)C1=O (configuration not stated) | i | i | i | i | i | i | nt | nt | nt | nt
O=C(NCCCn1ccnc1)/C(=C\c1ccc(Br)cc1)NC(=O)c1ccccc1F | i | i | i | i | i | i | nt | nt | nt | nt
CCc1cc(C(=O)NNC(=S)NCc2ccccc2)cs1 | i | i | i | i | i | i | nt | nt | nt | nt
CCOC(=O)c1ccccc1NC(=O)Nc1ccc(OC)c(OC)c1 | i | i | i | i | i | i | nt | nt | nt | nt
Cc1cccc(-n2nc3c(c2NC(=O)c2ccco2)CS(=O)C3)c1C (configuration not stated) | i | i | i | i | i | i | nt | nt | nt | nt
c1ccc(C2(CN3CCNC[C@H]3Cc3cccc4ccccc34)CC2)cc1 | i | i | i | i | i | i | nt | nt | nt | nt
CC(C)c1ccc2c(c1)C1(NN=C(c3ccccc3)S1)C(=O)N2 (configuration not stated) | i | i | i | i | 25 | i | 29% | i | i | i
Cc1cccc(N(C)S(=O)(=O)c2ccc(-c3cc(C)no3)s2)c1 | i | i | i | i | 25 | i | i | i | i | i
CCN1CCN(CCCNC(=O)c2ccc(/C=C3/Sc4ccccc4N(Cc4ccccc4F)C3=O)cc2)CC1 | i | i | i | i | i | i | 25.0% | i | i | i
SMILES | CRFBP-R2 block | NR3A LBD binder | MPTP inh | CRFR2-BP ag | TMEM16A inh | ANO1 activ | TMEM16A reconf | TMEM16A Ca cntr | YFP-HEK293 quench | ClC-1 rat inh
CCCCOC(=O)c1ccc(NC(=O)COC(=O)C2CSC3(C)CCC(=O)N23)cc1 (configuration not stated) | i | i | i | i | 25 | i | 30.5% | i | i | i
O=C(COc1ncnc2sccc12)Nc1cccc(S(=O)(=O)N2CCOCC2)c1 | i | i | i | i | nt | i | nt | nt | nt | nt
Cc1ccccc1-c1nn(-c2ccc(F)cc2F)cc1CNCC(C)O (configuration not stated) | i | i | i | i | i | i | nt | nt | nt | nt
Cc1ccc(OCC(=O)c2ccc3c(c2)CCCC3)cc1C | i | i | i | i | i | i | nt | nt | nt | nt
N#CCSc1nnc(COc2cccc3ccccc23)n1-c1ccccc1 | i | i | i | i | 25 | i | i | i | i | i
COc1cc([N+](=O)[O-])ccc1-c1ccc(/C=N/NC(N)=O)o1 | i | i | i | i | i | i | nt | nt | nt | nt
CC1(C)C[C@H](O)[C@]2(CO)[C@H](O)C[C@]3(C)C(=CCC4[C@@]5(C)CC[C@H](O)C(C)(C)C5CC[C@]43C)[C@@H]2C1 (some centres not stated) | i | i | i | i | nt | i | nt | nt | nt | nt
COc1ccccc1NC(=O)COc1ccc(/C=N/NC(=O)CSCc2ccc(Cl)cc2)cc1 | i | i | i | i | 100 | i | 18% | i | i | i
CCCCSc1nnc(-c2ccccc2)c2ccccc12 | i | i | i | i | 100 | i | i | i | i | i
O=C(COc1ccccc1Cl)N1CCN(C(=O)c2ccco2)CC1 | i | i | i | i | i | i | nt | nt | nt | nt
COc1ccc(OC)c(-c2cc(C3CCN(c4cc(Cl)nc(N)n4)CC3)[nH]n2)c1 | i | i | i | i | 100 | i | i | i | i | i

Screening results: PubChem, several laboratories
